Screens (PubChem BioAssay)
Only some compounds are listed: those with a hit (about 7.3% of all), similar ones and a draw of the others.
ELG1 genotox – qHTS screen for small molecules that induce genotoxicity in human embryonic kidney (HEK293T) cells expressing luciferase-tagged ELG1; HEK293T ELG1-luciferase reporter, luminescence, 16 h; Potency, µM (titrated, usually from 46 µM), hits mostly activators; 330,000 tested, 1.3% active; note: nearly all actives have a fitted effect of over 60% in size
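Screening used a luciferase reporter fused to human ELG1 in HEK293T cells. Luminescence was read on a CCD plate imager after 16 hr exposure and 30 min ONE-Glo incubation.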
NPC1 promoter act – qHTS Assay for NPC1 Promoter Activators. Huh7 NPC1 promoter luciferase reporter, 24 h. Potency, µM (doses to about 9.22 µM), usual class: activators. 320,000 tested, 2.4% active; note: nearly all actives have a fitted effect of over 60% in size
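Cells: Huh7 expressing luciferase under the NPC1 promoter, 1500/well. Seeded 2 h, compound added, incubated 24 h at 37 °C. Luciferase reagent, 10 min ambient, then luminescence.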
SMN2 splice up – qHTS Assay for Enhancers of SMN2 Splice Variant Expression. AID 1458, 2008. Potency, µM (doses to about 46.1 µM), usual class: activators. HEK293 SMN2-luciferase splicing reporter, luminescence, 30-36 h. 210,000 tested, 2.8% active; note: nearly all actives have a fitted effect of over 55% in size
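HEK293 cells carry an SMN2 minigene-luciferase reporter in which exon 7 inclusion puts luciferase in frame. Cells were seeded at 2000 cells/well, attached for 10-12 hours, then exposed to compounds for 30-36 hours at 37C before ONE-Glo luminescence.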
FLuc counter – qHTS profiling assay for firefly luciferase inhibitor/activator using purifed enzyme and Km concentrations of substrates (counterscreen for miR-21 project). Potency, µM (highest dose often 57.5 µM), most hits filed as inhibitors. 360,000 tested, 6.9% active. purified FLuc, Km substrates, luminescence inhibition. Luciferin 4-monooxygenase (Photinus pyralis), P08659. AID 588342, 2011; note: nearly all actives have a fitted effect of over 55% in size
Target sequence (P08659 whole entry, looked up): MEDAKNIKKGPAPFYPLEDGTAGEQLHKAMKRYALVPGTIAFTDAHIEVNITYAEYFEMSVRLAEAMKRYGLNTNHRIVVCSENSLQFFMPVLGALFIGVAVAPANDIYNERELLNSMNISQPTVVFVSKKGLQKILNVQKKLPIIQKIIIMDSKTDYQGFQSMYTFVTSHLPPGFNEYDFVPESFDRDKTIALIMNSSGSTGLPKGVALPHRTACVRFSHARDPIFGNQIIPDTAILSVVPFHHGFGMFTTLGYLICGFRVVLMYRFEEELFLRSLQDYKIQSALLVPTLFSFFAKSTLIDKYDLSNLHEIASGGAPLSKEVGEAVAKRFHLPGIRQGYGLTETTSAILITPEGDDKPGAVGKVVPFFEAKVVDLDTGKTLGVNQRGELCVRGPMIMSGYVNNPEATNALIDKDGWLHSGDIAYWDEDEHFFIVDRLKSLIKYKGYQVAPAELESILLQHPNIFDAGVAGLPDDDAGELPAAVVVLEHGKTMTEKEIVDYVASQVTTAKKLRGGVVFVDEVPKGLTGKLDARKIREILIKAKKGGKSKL
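Purified P. pyralis luciferase (10nM final) with 10uM D-luciferin and 10uM ATP (Km levels) in 50mM Tris acetate pH 7.5, 10mM Mg acetate, 0.01% Tween-20, 0.05% BSA; qHTS 6-point titration, ~60 µM downward; luminescence read.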
Luc counter – Counterscreen for Luciferase (Kinase-Glo TM) Inhibition | Luciferin 4-monooxygenase (Photuris pensylvanica), Q27757 | Potency, µM (highest dose often 38.3 µM), most hits filed as inhibitors | 200,000 tested, 0.28% active | Kinase-Glo luciferase, ATP luminescence, 8 min; note: nearly all actives have a fitted effect of over 60% in size
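Substrate mix (final 50 mM imidazole pH 7.2, 50 mM KCl, 7 mM MgCl2, 10 uM ATP, 0.01% Tween 20, 0.05% BSA) plus pin-tool compound, then Kinase-Glo detection mix; 8 min ambient, luminescence read.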
Rab9 prom act – qHTS Assay for Rab9 Promoter Activators. Potency, µM (top dose mostly 9.22 µM), hits mostly activators. Huh7 Rab9 promoter-luciferase reporter, luminescence, 24 h. AID 485297, 2010. 320,000 tested, 2.8% active; note: nearly all actives have a fitted effect of over 60% in size
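Cell-based reporter: Huh7 stable for Rab9 promoter-driven luciferase, plated in reduced-serum medium with 10% FBS at 1500 cells/well, compound-treated 24 h at 37 °C, luminescence read after 10 min reagent.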
Of the large screens only hits and unclear results are named; the others gave an inactive call. Calls come from the whole dose curve; as a rule, active = well fitted curve in the direction sought with a large enough effect; inconclusive = small, poorly fitted or top-dose-only effect, or another doubt; inactive = no such curve, though single readings can be large; an effect the other way counts as inactive or inconclusive.

CSc1nc2sc(-c3ccccc3)cc2c(=O)n1N	ELG1 genotox inconclusive, NPC1 promoter act 1.26µM, SMN2 splice up 2.82µM, FLuc counter inconclusive, Luc counter inconclusive, Rab9 prom act 0.631µM
Cc1cc(N/N=C\c2ccccc2)nc(-c2ccccc2O)n1	SMN2 splice up inconclusive, FLuc counter 6µM
CCCSc1ncc(Cl)c(C(=O)N2CCN(c3ccc(OC)cc3)CC2)n1	none (no result: ELG1 genotox, NPC1 promoter act, Luc counter, Rab9 prom act)
Cc1ccc(N2CC(NC(=O)Cc3cccs3)CC2=O)cc1C (centres undefined)	none (no result: ELG1 genotox, NPC1 promoter act, SMN2 splice up, Luc counter, Rab9 prom act)
c1ccc(CCc2nc(-c3ccccc3)no2)cc1	ELG1 genotox inconclusive, NPC1 promoter act inconclusive, FLuc counter 12µM, Rab9 prom act inconclusive
COc1ccc(CNC(=O)c2nn(-c3ccccc3C)nc2CO)cc1	none (no result: ELG1 genotox, NPC1 promoter act, Luc counter, Rab9 prom act)
CCc1n[n+](CC(=O)c2ccccc2)c(N)s1	ELG1 genotox inconclusive, NPC1 promoter act 0.32µM, SMN2 splice up 4µM, FLuc counter 2.4µM, Luc counter 10µM, Rab9 prom act 0.5µM
Cc1cccn2cc(-c3cccc(NC(=O)c4cccs4)c3)nc12	FLuc counter 4.78µM
Cc1ccc(CNC(=O)c2c3c(nc4ccccc24)C(=O)N(C2CCCCC2)C3)cc1	none (no result: ELG1 genotox, NPC1 promoter act, SMN2 splice up, Luc counter, Rab9 prom act)
Cc1cccc(NC(=O)c2ccc3nccnc3c2)n1	ELG1 genotox inconclusive, NPC1 promoter act inconclusive, FLuc counter inconclusive (no result: SMN2 splice up, Luc counter)
Cc1cc(Nc2cccc(Cl)c2)nc2ccc(NC(=O)COc3ccc(Cl)cc3)cc12	none (no result: ELG1 genotox, NPC1 promoter act, SMN2 splice up, Luc counter, Rab9 prom act)
COc1cc2ccccc2cc1C(=O)Nc1ccccc1N1CCN(S(C)(=O)=O)CC1	none (no result: ELG1 genotox, NPC1 promoter act, Rab9 prom act)
O=c1cc(-c2cccc(O)c2)oc2ccc(O)cc12	SMN2 splice up 14.1µM (no result: ELG1 genotox, NPC1 promoter act, FLuc counter, Rab9 prom act)
Cc1cccc(/C=N/NC(=O)c2cccc(Cl)c2)n1	FLuc counter inconclusive (no result: SMN2 splice up, Luc counter)
CC1CCN(C(=O)COC(=O)c2ccc3c(c2)OCO3)CC1	ELG1 genotox inconclusive, NPC1 promoter act inconclusive, FLuc counter 17µM, Rab9 prom act 3.5µM
CCN(CC)S(=O)(=O)c1ccc2c(c1)N(CC(=O)Nc1cccc(C)c1C)C(=O)C1CCCN21 (centres undefined)	none (no result: ELG1 genotox, NPC1 promoter act, SMN2 splice up, Luc counter, Rab9 prom act)
Cc1cccc(NC(=O)CSc2nnc(NC(=O)c3ccco3)s2)c1	FLuc counter 13.5µM
Cn1c(C(=O)NCCc2ccccc2)cc2c(=O)n3ccccc3nc21	none (no result: ELG1 genotox, NPC1 promoter act, SMN2 splice up, Luc counter, Rab9 prom act)
COc1ccc(Nc2nc(-c3cccs3)cs2)c(OC)c1	ELG1 genotox 5.2µM, NPC1 promoter act inconclusive, FLuc counter 4.8µM, Rab9 prom act 2.2µM (no result: SMN2 splice up)
COc1ccc(-c2noc(-c3ccccc3C(=O)NCC3CCCO3)n2)cc1 (centres undefined)	FLuc counter 9.53µM (no result: SMN2 splice up, Luc counter)
COc1ccc(S(=O)(=O)Nc2ccc(-c3ccc(N4CCCC4)nn3)cc2)cc1F	none (no result: ELG1 genotox, NPC1 promoter act, SMN2 splice up, Luc counter, Rab9 prom act)
Cc1nn(-c2ccccn2)c2c1-c1nc(N)ncc1CC2	NPC1 promoter act 3.55µM, SMN2 splice up inconclusive, FLuc counter 10.7µM, Rab9 prom act 3.16µM
Cc1ccc(Cl)cc1N1CCN(C(=O)COc2cc(=O)n(C)c3ccccc23)CC1	none (no result: ELG1 genotox, NPC1 promoter act, Luc counter, Rab9 prom act)
O=C(CSc1nnc(NC(=O)c2ccco2)s1)Nc1ccc2c(c1)OCCO2	FLuc counter 13.5µM
O=C(Nc1nc2ccc(Br)cc2s1)c1ccco1	ELG1 genotox inconclusive, NPC1 promoter act 1.3µM, FLuc counter 3µM, Rab9 prom act 0.63µM (no result: SMN2 splice up, Luc counter)
O=C(C1CC1)N1c2ccccc2Sc2ccccc21	none (no result: SMN2 splice up, Luc counter)
NC(=O)COC(=O)c1cc(-c2ccco2)nc2ccccc12	FLuc counter inconclusive (no result: SMN2 splice up, Luc counter)
Cc1cccc(NC(=O)c2cccc(NC(=O)c3ccccc3)c2)n1	FLuc counter 21.3µM (no result: SMN2 splice up, Luc counter)
Cn1nc(C(=O)Nc2ccccc2N2CCOCC2)ccc1=O	none (no result: SMN2 splice up, Luc counter)
Cc1cc(NC(=O)OC2CCCCC2)ccc1[N+](=O)[O-]	NPC1 promoter act 2.8µM, FLuc counter 7.6µM, Rab9 prom act 2.8µM (no result: SMN2 splice up, Luc counter)
O=c1[nH]c(SCc2ccccc2)nc2ccsc12	SMN2 splice up inconclusive, FLuc counter 17µM
Cc1ccc(NC2=C(N3CCOCC3)C(=O)c3ccccc3C2=O)cc1	ELG1 genotox 6.5µM, FLuc counter 9.5µM, Luc counter inconclusive
c1ccc(-c2nc(-c3ccccn3)nc(-c3ccccn3)n2)nc1	none (no result: SMN2 splice up, Luc counter)
